SMILES strings stand for the structures. Among all 210,000 compounds or so, about 1,300 (0.62%) were called active.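 Rule for the calls: active = inhibition of 40% or more; inactive = the rest.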 The sample as a whole holds a higher share of actives than the screen did.

Chain of Kallikrein-5 (Homo sapiens) (Q9Y337 67-293 limits assumed): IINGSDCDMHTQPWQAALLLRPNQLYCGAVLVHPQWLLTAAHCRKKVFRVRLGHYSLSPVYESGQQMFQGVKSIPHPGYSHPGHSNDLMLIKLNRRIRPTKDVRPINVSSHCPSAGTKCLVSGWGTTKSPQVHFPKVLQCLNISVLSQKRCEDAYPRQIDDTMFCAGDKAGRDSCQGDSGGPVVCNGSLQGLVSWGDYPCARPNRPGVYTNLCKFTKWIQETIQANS

The assay has as its target Kallikrein-5 (Homo sapiens) (UniProt Q9Y337). Description: human KLK5 protease inhibitors, primary screen, biochemical, 1536-well (AID 873).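 Note: 0% = enzyme controls without compound and 100% = no-enzyme blanks.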 The settings on record: recombinant hK5, fluorogenic AMC substrate cleavage; at 5 µM; stronger effect = higher value.
Take `CC(C)n1c(=O)c(C=Nc2ccc(Br)cc2)c(O)n(Cc2ccco2)c1=O`: the inhibition was 115% (active). Consider `CN(C)CC1Oc2ccccc2OC1(O)c1ccccc1` (stereo not given), for which the inhibition was -2.65% (inactive). The figure for `CC(C)c1ccc(-n2c(O)c(/C=N/N3CCOCC3)c(=O)[nH]c2=S)cc1` is -2.01% (inactive); for `O=C(O)COc1ccccc1/C=C1\C(=O)NC(=O)N(CCC2=CCCCC2)C1=O` it is 0.1% (inactive); for `O=c1[nH]c(=O)n(Cc2ccccc2)c(O)c1/C=N/Nc1c(F)c(F)c(F)c(F)c1F` it is 3.18% (inactive).

Usually inhibition stands for the relative decrease from the control value, in per cent.

Source of the values: PubChem BioAssay AID873 (PCMD, 2007).
